In ChEMBL document CHEMBL1157539, “Thousands of chemical starting points for antimalarial lead identification” (Nature, 2010):

Tested on: Plasmodium falciparum
Assay: GSK_TCMDC: Inhibition of Plasmodium falciparum Dd2 in whole red blood cells, using parasite LDH activity as an index of growth. Test compounds present at 2uM
Format: functional

| Compound | Inhibition |
| --- | --- |
| CCCCCn1c(Sc2ccc(C#N)c([N+](=O)[O-])c2)nnc1-c1ccccc1 | 15% |
| Cc1ccc(C)c(NC(=O)NCCNc2ccnc(Nc3ccc(F)cc3)n2)c1 | 5% |
| Cc1ccccc1C1CCN(c2ccc(NC(=O)c3ccc(Cl)nc3)cc2)CC1.O=C(O)C(F)(F)F | 82% |
| CN(C)C(CNC(=O)c1cc(-c2ccncc2)c(-c2cc3ccccc3[nH]2)o1)c1ccccc1.O=C(O)C(F)(F)F (stereo not given) | 62% |
| COc1cc(C(=O)Nc2ccc3nc(N4CCN(C)CC4)cc(C)c3c2)cc(OC)c1OC | 79% |
| c1ccc(CNc2nc(NCCc3c[nH]cn3)nc(NCc3cccc4ccccc34)n2)cc1 | 1% |
| CCN(CC)CCN(Cc1ccc(-c2ccc(C(F)(F)F)cc2)cc1)C(=O)Cn1c(CCc2cc(F)c(F)cc2F)nc(=O)c2ccccc21.O=C(O)C(O)C(O)C(=O)O | 50% |
| CCOc1ccc(C(C)NC(=O)C2COc3ccccc3O2)cc1OCC (stereo not given) | 100% |
| O=C(O)C(F)(F)F.c1ccc2[nH]c(-c3ccc(-c4ccc(CN5CCCCC5)cc4)cc3)nc2c1 | 100% |
| CCN(CC)CCNc1ccnc2ccc3ccccc3c12 | 67% |
| Cc1cc(N2Cc3ccccc3C2)nc(Nc2cccc(C#N)c2)n1 | 97% |
| CCN(CC)CCN(Cc1ccc(-c2ccc(C(F)(F)F)cc2)cc1)C(=O)Cn1c(CCc2ccc(F)c(F)c2)cc(=O)c2ccccc21.O=C(O)C(O)C(O)C(=O)O | 26% |
| O=C(Nc1cccc(-c2ccc(-c3nc4cc(F)ccc4[nH]3)cc2)c1)c1csnn1 | 31% |
| N=C(N)NN=CC(=O)Nc1ccc(Cl)c(C(F)(F)F)c1 | 0% |
| Fc1ccccc1-c1cc(Nc2ccncc2)nc(-c2cccnc2)n1 | 89% |
| Cc1ccc2sc(N(CCCn3ccnc3)C(=O)c3ccco3)nc2c1C.Cl | 98% |
| CCOC(=O)NC1=NC(=N)N(OCCCOc2cc(Cl)c(Cl)cc2Cl)C(C)(C)N1 | 94% |
| CC1(C)N=C(N)N=C(N)N1c1ccc(Oc2ccc(Cl)cc2)c(Cl)c1 | 20% |
| CCC1CN2CCc3c([nH]c4ccc(OC)cc34)C2CC1CC1NCCc2cc(OC)c(OC)cc21.Cl (stereo not given) | 21% |
| FC(F)(F)c1ccc(-c2cncc(-c3ccc(C(F)(F)F)cc3)n2)cc1 | 97% |

| Compound | Inhibition |
| --- | --- |
| Cc1cccc2nc(-c3cccc(-c4cccc(NC(=O)CNc5ccc(C(N)=O)cc5)c4)c3)[nH]c12 | 56% |
| COc1cc2nc(N3CCC(CNC(=O)c4ccc(-c5ccc(-c6noc(C)n6)cc5)cc4)CC3)nc(N)c2cc1OC | 100% |
| CC(=O)Oc1cc(OCc2ccccc2)c(OC(C)=O)c(OCc2ccccc2)c1 | 78% |
| CC1(C)N=C(N)N=C(NOCc2ccc(Cl)c(Cl)c2)N1 | 27% |
| CCNc1cc(C(=O)N[C@@H](Cc2ccccc2)[C@H](O)CNCCc2ccccc2)cc(N2CCCC2=O)c1.O=C(O)C(F)(F)F | 46% |
| CCc1ccc(CN2CCC(NC(=O)c3ccc(-c4ccc(N(C)C)cc4)s3)CC2)cc1.O=C(O)C(F)(F)F | 44% |
| O=C(CCc1c[nH]cn1)Nc1cccc(-c2cccc(-c3nc4cc(C(F)(F)F)ccc4[nH]3)c2)c1 | 99% |
| Cc1cnccc1/C=C/c1cccc(OCCCN2CCc3ccc(S(C)(=O)=O)cc3CC2)c1 | 72% |
| C=CCc1cc(Cc2cnc(N)nc2N)cc(CCC)c1OC | 1% |
| CCN(CCS(C)(=O)=O)Cc1ccc(-c2ccc3ncnc(Nc4ccc(OCc5cccc(F)c5)c(Cl)c4)c3c2)o1.Cc1ccc(S(=O)(=O)O)cc1 | 63% |
| CCn1c(-c2nonc2N)nc2c(-c3ccccc3)ncc(OCCCNCCCN3CCOCC3)c21.O=C(O)C(F)(F)F | 91% |
| Cc1cc(C)n2nc(C(=O)Nc3cc(C(F)(F)F)ccc3N3CCOCC3)nc2n1 | 91% |
| CC(C)C(=O)NC(Nc1ccc([N+](=O)[O-])cc1)C(Cl)(Cl)Cl (stereo not given) | 84% |
| Cl.O=C(CNC1=NCCN1)Nc1ccc(NC(=O)Nc2ccc(NC(=O)CNC3=NCCN3)cc2)cc1 | 75% |
| CC(=O)N1N=C(c2[nH]c3ccc(Br)cc3c2C)OC1c1ccccc1 (stereo not given) | 68% |
| CC(=O)Nc1cccc(Nc2nccc(-c3c(-c4cccc(NC(=O)c5c(F)cccc5F)c4)nn4ncccc34)n2)c1 | 51% |
| CC(C)N1CCC(N(Cc2ccc(-c3ccc(C(F)(F)F)cc3)cc2)C(=O)Cn2c(SCc3cccc(F)c3F)cc(=O)c3ccccc32)CC1.O=C(O)C(O)C(O)C(=O)O | 77% |
| O=C(/C=C/c1ccc(Cl)c(Cl)c1)NCCCCCN1CCC(NC(=O)Nc2ccc(F)c(F)c2)CC1 | 4% |
| COc1ccc(Br)cc1C1C2C(=O)N(c3ccc(Br)cc3)C(=O)C2C2(C(=O)O)CC(OCc3ccccc3)CN12 (stereo not given) | 99% |
| CCOP(=O)(OCC)c1ccc(OC)c(-c2ccc[nH]2)c1 | 10% |
